# Measurements published in PubChem BioAssay AID2284192 (EPA ToxCast).
# Activity calls are given as the source filed them. Rule for the calls: active = hit-call score of the fitted dose curve at least 0.9, where 1 is the maximum; inactive = score below 0.9.
# Target: human Opioid Receptor mu (MOP) Agonism, OPRM1 (gene 4988) (UniProt P35372)
# Assay: ERF_FR_GPCR_hOPRM1: Eurofins (ERF) G Protein-Coupled Receptor (GPCR) Radioligand Binding LeadHunter Assay for human Opioid Receptor mu (MOP) Agonism
# Method: ERF_FR_GPCR_hOPRM1 is a biochemical, single-readout assay that uses extracted gene-proteins in a cell-free assay. Measurements were taken 2 hour after chemical dosing in a 96-well plate. See mu (MOP) Human Opioid GPCR Binding (Agonist Radioligand) Assay, Cerep.ERF_FR_GPCR_hOPRM1 is an assay component calculated from the ERF_FR_GPCR_hOPRM1 assay. It is designed to measure radioligand binding using a type of binding reporter as detected by scintillation counting with radiometry technology.Data from the assay component ERF_FR_GPCR_hOPRM1 was analyzed at the assay endpoint, ERF_FR_GPCR_hOPRM1, in the positive analysis fitting direction relative to DMSO as the negative control and baseline of activity. Using a type of binding reporter, gain-of-signal activity can be used to understand changes in binding as they relate to gene OPRM1. To generalize the intended target to other relatable targets, this assay endpoint is annotated to the gpcr intended target family, where the subfamily is opioid.
# Human cells are incubated for 60 minutes at room temprature with [3H]DAMGO ligand (0.1 nM) and DAMGO as control inhibitor. Test Sample Requirements: Minimum for 1) Screen: 60 ul of 10 mM stock -OR- 1 mg (pre-weighed) for 10 uM final testing. 2) Dose Response: 90 ul of 10 mM stock -OR- 1 mg (pre-weighed) for a top concentration at 10 uM.
# Chain of human Opioid Receptor mu (MOP) Agonism, OPRM1 (gene 4988) (P35372 whole entry, looked up): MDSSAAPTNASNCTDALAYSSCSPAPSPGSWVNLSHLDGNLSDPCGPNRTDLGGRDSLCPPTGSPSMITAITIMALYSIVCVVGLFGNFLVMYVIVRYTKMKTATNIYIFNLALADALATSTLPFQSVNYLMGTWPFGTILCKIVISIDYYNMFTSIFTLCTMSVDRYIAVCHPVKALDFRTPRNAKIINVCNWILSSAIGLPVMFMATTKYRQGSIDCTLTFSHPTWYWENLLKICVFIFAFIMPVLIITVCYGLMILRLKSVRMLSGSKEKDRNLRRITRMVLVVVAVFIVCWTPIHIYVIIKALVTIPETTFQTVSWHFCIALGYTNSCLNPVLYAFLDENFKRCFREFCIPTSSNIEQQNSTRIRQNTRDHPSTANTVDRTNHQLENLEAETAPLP
row,Structure (SMILES),AC50
1,O=C(/C=C/c1ccc(O)cc1)CC(=O)/C=C/c1ccc(O)cc1,419 nM (active)
